PKA-R2B act: activators of human PKA-R2B complex; P22694+P31323; PKA-R2B holoenzyme dissociation, Cy5-IP20 fluorescence polarization; R2B truncated from residue 108, S112A mutant; 0% DMSO only, 100% 113 µM cGMP; activation, % at 11.4 µM; 0.079% of 340,000 active;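 active = activation above a cutoff set at the mean over all compounds plus 3 SD, cut at about 18% in these data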;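 note: higher means more holoenzyme dissociation and a rise in polarization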
Target sequence (P31323 whole entry, looked up, other chains not shown, the tested form may be a part): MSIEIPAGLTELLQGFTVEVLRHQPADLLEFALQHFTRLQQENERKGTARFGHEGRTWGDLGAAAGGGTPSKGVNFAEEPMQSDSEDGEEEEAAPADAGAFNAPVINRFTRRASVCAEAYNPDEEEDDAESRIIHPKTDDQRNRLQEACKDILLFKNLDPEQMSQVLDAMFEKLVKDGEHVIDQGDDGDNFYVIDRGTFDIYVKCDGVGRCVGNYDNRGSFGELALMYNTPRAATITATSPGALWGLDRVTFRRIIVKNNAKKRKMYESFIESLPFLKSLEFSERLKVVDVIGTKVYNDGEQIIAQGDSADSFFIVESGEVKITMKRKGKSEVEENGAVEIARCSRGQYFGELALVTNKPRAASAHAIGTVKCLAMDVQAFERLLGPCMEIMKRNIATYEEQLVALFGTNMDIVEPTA
PKA-R1A activ: activates the PKA-R1A holoenzyme complex | activation, % at 11.4 µM | 0.083% of 340,000 active | AID 504707 | PKA-R1A dissociation, Cy5-IP20 fluorescence polarization; scaled: DMSO 0%, 113 µM cGMP 100% | P00514+P68181;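 active = percent activation above the mean of all tested compounds plus 3 SD, cut at about 19% in these data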;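 note: higher means more PKAc released from R1A so a rise in polarization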
PG9 binder: PG9 antibody binding by small molecule | AID 624416 | TR-FRET gp120-PG9 antibody binding | inhibition, % at 6.7 µM | 0.43% of 360,000 active; in the data active = inhibition above about 8.5%
Rev-erbA mod: modulates human Rev-erb alpha binding to DNA; P20393; Rev-erbα–FITC-DNA binding, fluorescence polarization, 90 min; activity, % at 10 µM; 0.79% of 370,000 active;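 active = activity above about 14%, limit read from the data; passing the limit was not always enough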
NR1D1 mod conf: confirmation of modulators of human Rev-erb alpha DNA binding. AID 1259319. activation, % at 25 µM. 61% of 3,000 active. shares compounds with Rev-erbA mod. Rev-erb alpha FITC-DNA binding, fluorescence polarization, 90 min;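 active = activation at or above a set limit, or at least 3 SD above the negative control mean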
RORg DNA counter: counter-screen for Rev-erb alpha modulators: RORgamma DNA binding; shares compounds with Rev-erbA mod; 8% of 910 active; purified RORgamma protein-FITC-DNA binding, fluorescence polarization; IC50, µM;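 active = Compounds whose fitted half-maximal concentration for disrupting protein-DNA binding is below 10 micromolar; the record names Rev-erb in its text, so the target is in doubt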
Numbers stand for hits; n = inactive; x = no result shown. Only some compounds are listed: those with a hit (about 1.2% of all), similar ones and a draw of the others.

SMILES	PKA-R2B act	PKA-R1A activ	PG9 binder	Rev-erbA mod	NR1D1 mod conf	others
O=C(NCc1ccc(F)cc1)c1cc(-c2ccccn2)nc2ccc(S(=O)(=O)N3CCOCC3)cc12	n	n	n	18	19
Cc1ccc(C(=O)n2ccc3ccc(-c4ccc5ccn(Cc6ccc(C#N)cc6)c5c4)cc32)cc1	x	x	x	40	14
COC(=O)[C@]12C[C@H](CC(=O)NCc3ccc(OC)c(OC)c3)C(=O)N(CCc3ccc(OC)c(OC)c3)C1=C[C@H](C(C)C)O[C@@H]2C1CC1	x	x	x	n	x
COc1ccc(S(=O)(=O)N2CCCCC2)cc1NC(=O)c1[nH]c(C)c(C(C)=O)c1C	n	n	n	n	x
COc1cccc(-c2nc(CS(=O)(=O)CC(=O)Nc3cccc(C)c3C)c(C)o2)c1	n	n	n	19	n
CCSC1=C(C#N)C2(CCCCC2)C2=C(CC(C)(C)CC2=O)N1	n	n	n	22	n
COc1ccc(C=Nn2c(-c3ccc(F)cc3)n[nH]c2=S)c(OC)c1OC	x	x	x	n	x
Cc1nc(NC(=O)c2ccc(-c3cc4ccccc4oc3=O)cc2)ccc1Br	n	n	n	36	n
C[C@H](O)Cc1cn(-c2cc3cc(C#Cc4ccsc4)ccc3oc2=O)nn1	n	n	n	18	n
Cc1ccc(-c2nc3c(C)cc(Br)cn3c2Cc2cccc(F)c2)cc1	x	x	n	21	20
CCOC(=O)c1ccccc1NC(=O)c1cncc(Br)c1	n	n	n	94	77	RORg DNA counter=n
CC(=O)Nc1sc(C)c(C)c1C(=O)OCC(=O)N(Cc1ccccc1)C(C)C	n	n	n	42	32	RORg DNA counter=n
CCN(CC)c1ccc2cc(C=O)c(=O)oc2c1	n	n	n	90	74	RORg DNA counter=n
COC(=O)[C@]12C[C@H](CC(=O)N3CCSCC3)C(=O)N(Cc3ccccc3)C1=C[C@H](COCc1ccccc1)O[C@@H]2C	x	x	x	n	x
CCOC(=O)C1=NOC(C(C)=O)(C(=O)N2CCOCC2)C1 (stereo not given)	x	x	x	n	x
Cc1ccc(Cc2c(-c3ccc(Br)cc3)nc3ccc(Cl)cn23)cc1	x	x	n	n	x
CN(C)c1ncnc2c1ncn2[C@H]1CN(Cc2cccs2)C[C@@H](CO)O1	x	x	n	23.9	n
COc1cc(OC)cc(C(=O)NC(=S)Nc2ccc3[nH]c(=O)[nH]c3c2)c1	n	n	n	n	x
CCN(CC)c1ccc(NC(=O)c2cc3c(C)nn(-c4ccccc4)c3s2)cc1	x	x	x	n	x
CC(=O)c1ccc(N2CCN(S(=O)(=O)c3ccc4c(c3)CC(C)N4C(C)=O)CC2)cc1 (stereo not given)	n	n	n	n	x
COC(=O)C[C@@H]1CC[C@H]2[C@H](COc3ccc(NC(=O)Nc4ccc(C#N)cc4)cc3C(=O)N2C)O1	x	x	x	n	x
COC(=O)[C@H](C(C)C)N(Cc1cn(Cc2ccc(C)cc2)nn1)S(=O)(=O)c1ccccc1Br	x	x	x	n	x
CC(=O)Nc1ccc(S(=O)(=O)N2C(=O)c3cccc4cccc2c34)cc1	x	x	n	33	n
CCOC(=O)Cc1csc(NC(=O)c2ccc(S(=O)(=O)N(CCOC)CCOC)cc2)n1	n	n	n	n	x
CC1(c2ccccc2)CC(=O)N(c2ccc(NC(=O)c3ccccn3)cc2Cl)C1=O (stereo not given)	x	x	x	n	x
SMILES	PKA-R2B act	PKA-R1A activ	PG9 binder	Rev-erbA mod	NR1D1 mod conf	others
COC(=O)c1c(NC(C)=O)sc(C(=O)Nc2ccccc2)c1C	n	n	n	n	x
CCCCCCCCN1C(=O)[C@@H](CC(=O)NCCCN2CCCC2=O)C[C@@]2(C(=O)OC)C1=C[C@H](COCc1ccccc1)O[C@@H]2C	x	x	x	n	x
O=C(NC1CCCN(c2ccc(C(F)(F)F)cn2)C1)c1cc(Cl)ccc1F (stereo not given)	n	n	n	20	n
C=CCn1c(SCC(=O)NCc2ccco2)nc2sc(C)c(C)c2c1=O	n	n	n	n	x
COC(=O)c1c(-c2cccc3ccccc23)csc1NC(=O)Cc1ccc(OC)c(OC)c1	n	n	n	20	30
COc1ccc2nc(SCC(=O)Nc3ccc(S(=O)(=O)N4CCCC4)cc3)c(C#N)cc2c1	n	n	n	109	74	RORg DNA counter=n
CC1CCN(c2ccc3c(c2)S(=O)(=O)c2cccc(C(=O)NC[C@@H]4CCCO4)c2C3=O)CC1	n	n	n	18	n
NS(=O)(=O)c1ccc(CCNc2ccccc2[N+](=O)[O-])cc1	n	n	n	21	n
CC(NC(=O)CSc1nnc(-c2cc3cc(Cl)ccc3o2)n1C)c1ccccc1 (stereo not given)	n	n	n	n	x
CCNC(=O)C[C@H]1CC[C@H]2[C@@H](COc3ccc(NC(=O)c4ccc5c(c4)OCO5)cc3C(=O)N2C)O1	x	x	x	141	48	RORg DNA counter=n
C#CCOCCOCCOCCNc1nc(N2CCN(C(=O)[C@H]([C@@H](C)CC)n3cc([C@@H](N)CO)nn3)CC2)nc(N2CCN(C(=O)[C@H](CCCCN)n3cc([C@@H](N)CO)nn3)CC2)n1	n	n	n	n	x
CN(CC(=O)Nc1ccc(F)c(F)c1F)C(=O)CCc1nc2sc3c(c2c(=O)[nH]1)CCCC3	n	n	n	19	n
Cc1nc(SCc2ccccc2)c2oc3ccccc3c2n1	n	n	n	n	x
O=c1[nH]c(Cc2ccc(F)cc2)nc2scc(-c3ccc(F)cc3)c12	n	n	n	35	36	RORg DNA counter=n
COC(=O)c1ccc(Cn2ccc3ccc(-c4ccc5ccn(C(=O)c6ccc(C)cc6)c5c4)cc32)cc1	x	x	x	50	62	RORg DNA counter=1.4
CNC(=O)C[C@H]1CC[C@H]2[C@@H](COc3ccc(NC(=O)Nc4ccccc4)cc3C(=O)N2C)O1	x	x	x	28	14
Cc1c(-c2ccc(F)cc2)nc(N)c(C#N)c1-c1cccs1	n	n	n	78	53	RORg DNA counter=3.2
Cc1ccc2nc(SCC(=O)N3c4ccccc4CC3C)c(C)cc2c1 (stereo not given)	n	n	n	27.5	n
Cc1cc2c(cc(C(=O)OC(C)C(=O)NCc3ccccc3)n2C)o1 (stereo not given)	n	n	n	26.3	17.5
CC(C)CCn1c(SCC(=O)NC2CC2)nc2cc(Cl)ccc2c1=O	n	n	n	20	n
Cc1nn(-c2ccc(F)cc2)c2nc(N)c(C#N)c(-c3ccc(O)c(O)c3)c12	n	n	n	n	x
CCOC(CCn1c(SCC(=O)NC2CCCC2)nc2ccccc2c1=O)OCC	n	n	n	n	x
COC(=O)C1CN(Cc2ccc(F)cc2)CCS(=O)(=O)N1Cc1ccc(F)cc1 (stereo not given)	x	x	x	n	x
CCOC(=O)c1cc(-c2cc(OC)c(OC)c(OC)c2)nc2c1c(=O)[nH]c(=O)n2Cc1ccccc1	n	n	n	23	n
COC(=O)[C@]12C=CCN1[C@H](c1ccc(Cl)cc1)c1c(c3ccccc3n1S(=O)(=O)c1ccc(C)cc1)C2	x	x	x	n	x
Cc1cc(NC(=O)COC(=O)C2CC(=O)N(c3ccc(Cl)cc3)C2)no1 (stereo not given)	n	n	n	22	n
O=c1[nH]c(CSc2nnnn2-c2ccc(Cl)cc2)nc2ccccc12	n	n	n	n	x
C=CCn1c(SCc2nc3ccccc3c(=O)[nH]2)nnc1-c1cc2cc(Cl)ccc2o1	n	n	n	26	30

Compound activity from PubChem BioAssay.
